Measured values: PubChem BioAssay AID1578 (Sanford-Burnham Center for Chemical Genomics, 2009)
About 3,000 (1%) of roughly 290,000 compounds were called active. The sample as a whole holds a higher share of actives than the screen did. Values without a mark were called inactive. No stated cut-off is given here; in the data, active means inhibition mostly above about 36% (no sharp cut-off); inactive means mostly below about 34%.

Assay: NOD1 signaling inhibitors, primary screen, cell-based, luminescence, uHTS (AID 1578);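 further: HEK-293T reporter cells stimulated with the NOD1 agonist gamma-tri-DAP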
Details: NOD1-driven NF-kB luciferase reporter cells, at 4 µM, hits give high values
`Cc1cc(=O)[nH]c(N/N=C/c2cn(CCC#N)nc2-c2ccccc2)n1` showed an inhibition of -41.6%. In the case of `CCc1ccnc(NC(=O)NS(=O)(=O)c2ccc(C)cc2)c1`, the inhibition is reported as -11.9%. With `O=C(CSc1cccc2cccnc12)OCC(=O)c1ccccc1` the inhibition was -30.2%. For `c1ccc(-c2nc(-c3ccccn3)no2)cc1`, the inhibition was 54.3% (active). In the case of `CC(=O)c1cccc(NC(=O)Cn2cnc(S(=O)(=O)N3CCOCC3)c2)c1`, the inhibition is reported as -18.3%. `COc1ccc(C2C(C#N)=C(N)OC3=C2C(=O)CCC3)cc1Cn1nc(C)c([N+](=O)[O-])c1C` (configuration not stated) showed an inhibition of -8.7%. With `O=C(NNC1=C(C(=O)C(F)(F)F)CCC1)c1cccc(Cl)c1` the inhibition was 83% (active). `Cn1nnnc1SCCNCc1ccccc1OCc1ccccc1Cl` gave an inhibition of -12.2%. For `CCC(=O)NC(C)C(c1cccs1)N1CCN(Cc2ccccc2)CC1` (configuration not stated), the inhibition was -18.4%. With `Cc1ccccc1NC(=S)N1CCN(Cc2ccc3c(c2)OCO3)CC1` the inhibition was -15.3%. Work on `Cc1nccn1CCCNC(=O)C1CCC(=O)N(Cc2ccccc2F)C1` (configuration not stated) yielded an inhibition of -13.5%. Work on `CCOCCOC(=O)c1[nH]c2c(c1C)C(=O)CC(c1cc(OC)c(OC)c(OC)c1)C2` (configuration not stated) yielded an inhibition of 4.2%. With `Cc1ccc(O)c(C(=O)c2cc(C#N)c(=O)n(C(C)c3ccccc3)c2)c1` (configuration not stated) the inhibition was -4.6%. In the case of `COc1ccc(C(=O)N/N=C/c2ccc(OC)c(COc3ccc(F)cc3)c2)cc1`, the inhibition is reported as 56.6% (active). With `COCCN1Cc2cccc(C(=O)Nc3cccc(-c4nc5ccccc5[nH]4)c3)c2C1=O` the inhibition was -5.5%. For `CN(C)c1ccc(/C=C(\C#N)c2ccccn2)cc1`, the inhibition was 73.6% (active). With `COc1cc(/C=C/c2cc(C(F)(F)F)[nH]c(=O)n2)cc(OC)c1OC` the inhibition was 86.7% (active). With `[O-]/[N+](=C/c1ccc(F)cc1)c1ccc(Cl)cc1` the inhibition was -85.9%. With `Cc1cc(C(=O)CN2C(=O)c3ccccc3S2(=O)=O)c(C)n1-c1ccccc1` the inhibition was 94.4% (active). Compound `O=C(Nc1ccc(NS(=O)(=O)c2ccccc2)cc1)c1cccnc1` has an inhibition of -23.8%. In the case of `CCCCS(=O)(=O)N1CCN(S(=O)(=O)c2ccc(Cl)s2)CC1`, the inhibition is reported as -11%. With `Cc1ccc(NC(=O)CN2CCN(C(=O)C3CCCO3)CC2)c(C)c1` (configuration not stated) the inhibition was -8.7%. In the case of `COc1ccc(F)cc1S(=O)(=O)NCCN1CCOCC1`, the inhibition is reported as 15.5%. Work on `CCOC(=O)N1CCN(C/C(C)=C/c2ccccc2)CC1` yielded an inhibition of -12%. In the case of `COc1cccc2sc3ccc(C#Cc4ccc(N)cc4)cc3c(=O)c12`, the inhibition is reported as -70%. With `O=C(c1ccc(N2CCCC2=O)cc1)N1CCN(c2ccc(Cl)cc2)CC1` the inhibition was -4.5%. `COc1ccccc1S(=O)(=O)Nc1cc(S(=O)(=O)N2CCCCC2)ccc1N1CCOCC1` showed an inhibition of -35.7%. `Cc1nc(SCC(=O)NCc2ccco2)c2oc3ccccc3c2n1` gave an inhibition of -2.6%. In the case of `Cc1cccn2c(=O)c(C=Nc3c(C)n(C)n(-c4ccccc4)c3=O)c(N3CCCC3)nc12`, the inhibition is reported as -3.8%. In the case of `O=C(COc1ccc(Br)cc1)NCCCn1ccnc1`, the inhibition is reported as 62.4% (active). Work on `CC(=O)Nc1nc(-c2ccccc2)c(-c2ccccc2)o1` yielded an inhibition of -5.3%. For `COC(=O)/C(N=Nc1cccc(C(F)(F)F)c1)=C(\C)O`, the inhibition was 1.3%. With `COc1ccc(S(=O)(=O)C(C#N)c2nc3ccccc3nc2N2CCCC(C)C2)cc1` (configuration not stated) the inhibition was -10.7%. In the case of `Cc1oc(-c2cccs2)nc1CS(=O)CC(=O)NCc1ccc2c(c1)OCO2` (configuration not stated), the inhibition is reported as 1.1%. In the case of `O=C(NNc1ccnc2cc(Cl)ccc12)C1CCCCC1`, the inhibition is reported as 47.5% (active). With `CNC(=S)N/N=C/c1cn(Cc2ccc(C)cc2)c2ccccc12` the inhibition was 70.4% (active). For `Cc1ccc(-n2nnc(-c3nccs3)n2)cc1`, the inhibition was 77.8% (active). In the case of `O=S(=O)(c1ccc(Cl)cc1)n1cnc2ccccc21`, the inhibition is reported as -31.4%. Compound `C(=N\n1cnnc1)/C1CCCCC1` has an inhibition of -17.3%. In the case of `NC(=O)CSc1nnc(CNc2cccc(Cl)c2)n1CCc1ccccc1`, the inhibition is reported as -6.6%. For `O=C(O)c1cc(C(F)(F)F)nc2c(C(F)(F)F)cccc12`, the inhibition was -18.1%. Compound `COc1ccc(/C=C/C(=O)O/N=C(\N)c2cccnc2)cc1OC` has an inhibition of -10%. Compound `O=C(CCn1nc(-c2ccccc2)ccc1=O)N1CCN(c2ccccn2)CC1` has an inhibition of -14.7%. For `CSC(=Nc1ccc(Cl)cc1)N[n+]1ccccc1`, the inhibition was -6.8%. With `O=C(CSc1nnc(CNC(=O)c2cccs2)o1)Nc1ccc(Br)cc1` the inhibition was -31.8%. Compound `O=C(CSc1nnc(-c2cccnc2)n1Cc1ccccc1)NCc1ccco1` has an inhibition of 8.8%. `Cc1ccc(C)c(NC(=O)CCN2CC(C)OC(C)C2)c1` (configuration not stated) showed an inhibition of -8.9%. Compound `O=C(CSc1nnc(Cc2ccccc2)o1)NC1CCCCC1` has an inhibition of -2.8%. `Cc1ccccc1-c1nc(CS(=O)CC(=O)NC(C)CCc2ccccc2)c(C)o1` (configuration not stated) showed an inhibition of 19.2%. In the case of `CCOc1cccc(/C=N/NC(=S)Nc2ccccc2[N+](=O)[O-])c1O`, the inhibition is reported as 34.3%. `COc1cc(-c2noc(C)c2-c2ccc3[nH]ccc3c2)cc(OC)c1OC` gave an inhibition of 33.3%. `CCOC(=O)c1c(-c2ccc(C)o2)csc1NC(=S)NC(=O)c1ccc(F)cc1` gave an inhibition of 37.3%. In the case of `CS(=O)(=O)c1ccc(Cl)c(NC(=O)CCc2ccccc2)c1`, the inhibition is reported as -34.6%. `CC1=CC(=O)C(C(C)C)=C/C1=N/OS(=O)(=O)c1ccccc1` gave an inhibition of -5.3%. For `Cc1cc(C)c2cc(CN(CCO)Cc3nnnn3Cc3ccccc3)c(=O)[nH]c2c1`, the inhibition was -12.5%. With `Cc1sc(Cc2nc(O)cs2)nc1-c1ccccc1` the inhibition was 97.9% (active). With `CCn1cc(Cl)c(C(=O)N2N=C(c3ccc4ccccc4c3)CC2c2ccccc2O)n1` (configuration not stated) the inhibition was 61.4% (active). For `c1csc(CNc2nc3ccccc3n2CCN2CCOCC2)c1`, the inhibition was 1.1%. Compound `COc1ccccc1N=c1oc2c(OC)cccc2cc1C(=O)NCc1ccco1` has an inhibition of -182%. `O=C(Nc1cccc([N+](=O)[O-])c1)Nc1cccc([N+](=O)[O-])c1` gave an inhibition of -8.2%. In the case of `CCc1ccc(NC(=O)CN(c2ccccc2)S(=O)(=O)N(C)C)cc1`, the inhibition is reported as -17.6%. Compound `CCOC(=O)C1CCCN(C(=O)CNC(=O)Cn2ccc3ccccc3c2=O)C1` (configuration not stated) has an inhibition of -4.8%. With `Cc1ccc(S(=O)(=O)Nc2ccccc2N2CCOCC2)cc1` the inhibition was -11.5%. `O=C(O)c1[nH]c2ccccc2c1C(c1c(F)cccc1Cl)c1c(C(=O)O)[nH]c2ccccc12` showed an inhibition of -43.4%. With `Oc1c(Cl)cc(Cl)c(Cl)c1Cc1c(O)c(Cl)cc(Cl)c1Cl` the inhibition was 85.9% (active). For `O=C1[C@H]2[C@@H](c3ccc(F)cc3)N3C(=O)N(c4cccc(Br)c4)C(=O)[C@@]3(Cc3ccc(Cl)cc3)[C@H]2C(=O)N1C1CCCCC1`, the inhibition was -14.3%. For `COc1ccccc1-c1nc(C#N)c(N2CCN(Cc3ccccc3)CC2)o1`, the inhibition was 13.8%. Work on `c1ccc(OCc2nnc3sc(C4COc5ccccc5O4)nn23)cc1` (configuration not stated) yielded an inhibition of 1.5%. Compound `O=C(Nc1nc(-c2nc3ccccc3s2)cs1)c1ccc(S(=O)(=O)N2CCOCC2)cc1` has an inhibition of 47.5%. In the case of `Cc1cccc(Cc2nnc(CCC(=O)N(C)Cc3ccncc3C)o2)c1`, the inhibition is reported as -15.4%. For `N#CC1=C(N2CCCCC2)c2cc3c(n2C1=O)CCCC3`, the inhibition was 7.7%. Work on `COc1ccc(NC(=O)c2ccc3c(c2)NC(=O)CS3)cc1S(=O)(=O)Nc1ccc(Br)cc1` yielded an inhibition of 4%. Compound `O=C(N/N=C/c1cccc(F)c1)c1ccc(Cl)cc1` has an inhibition of -50.5%. Work on `Clc1ccc(-c2nc(-c3ccccn3)no2)cc1Cl` yielded an inhibition of -69.5%. In the case of `Cc1cc(C(=O)CCl)c(C)n1-c1ccon1`, the inhibition is reported as 28.2%. For `CCN(C(=O)CSc1nc2cc(C(=O)OC)ccc2c(=O)n1Cc1ccco1)c1cccc(C)c1`, the inhibition was 74% (active). For `O=C(CSc1nnc(CNC(=O)c2ccc(F)cc2)o1)NCCc1ccccc1`, the inhibition was -16%. Work on `CCC(C)NC(=O)CN(c1ccc(OC)cc1)S(=O)(=O)c1ccccc1` (configuration not stated) yielded an inhibition of -38.9%. With `COc1ccc(/C=C/C(O)=C2/C(=O)NC3(C)CC2c2ccccc2O3)c(OC)c1OC` (configuration not stated) the inhibition was 69.9% (active). In the case of `CCOC(=O)C1CCCN(Cc2cn[nH]c2-c2ccc(F)cc2F)C1` (configuration not stated), the inhibition is reported as -31.8%. `CCC(C(=O)O)N1C(=O)C2CCCCC2C1=O` (configuration not stated) gave an inhibition of 4.4%. In the case of `O=C(NCc1cccnc1)c1ccc(-c2cccc(Cl)c2Cl)o1`, the inhibition is reported as 40.8% (active). In the case of `COC(=O)CS(=O)(=O)c1cc(Br)cc2c1N(C(C)=O)CC2`, the inhibition is reported as -37.1%. Work on `COc1ccc(-c2noc(CCC(=O)NCCc3ccccc3)n2)cc1OC` yielded an inhibition of -7.8%. With `COc1ccc(Cn2c(=O)[nH]c3cc(C(=O)N4CCN(c5ccccn5)CC4)ccc3c2=O)cc1` the inhibition was -10.7%. `CC1CC2(CCCC2)Nc2ccc(F)cc21` (configuration not stated) showed an inhibition of -2%. `C=CCn1c(=O)c2c(nc3n2CCS3)n(C)c1=O` gave an inhibition of 5.1%. `N#Cc1ccccc1NC(=O)CSc1nnc(-c2ccncc2)o1` showed an inhibition of 4.5%. `COc1ccc(-c2c(-c3cc(OC)c(OC)c(OC)c3)noc2C)cn1` showed an inhibition of -8.6%. With `CC1CCCN(C(=O)CCNS(=O)(=O)c2ccc3c(c2)oc(=O)n3C)C1` (configuration not stated) the inhibition was -23.9%. Work on `CCOC(=O)N1CCN(C(=O)c2ccc(Cn3c(=S)[nH]c4cc(C(=O)OC)ccc4c3=O)cc2)CC1` yielded an inhibition of -11%. For `CC(C)(C)c1cc(NC(=O)Nc2ccc(Br)cc2Cl)no1`, the inhibition was -19.7%. Compound `Cc1cc(C)[n+](-c2ccc(C(C)C)cc2)c2[nH]c(=O)[nH]c(=O)c12` has an inhibition of -20.8%. `Cc1cccc(NC(NC(=O)c2ccccc2[N+](=O)[O-])C(Cl)(Cl)Cl)c1` (configuration not stated) gave an inhibition of -3.9%. With `C=CCn1cc(C(C)=O)c(=O)[nH]c1=O` the inhibition was -20.3%. `NC(=S)NNc1ccnc2cc(Cl)ccc12` gave an inhibition of -8.6%. For `COc1ccc(CNC(=O)CCSCc2ccccc2C)cc1`, the inhibition was 49.7% (active).
